About 79,000 compounds went through this panel and 15% of them were active in at least one assay; those are over-represented in the sample as a whole. Cut-off read from the data, not from the text of the source: active = growth inhibition above about 70%; inactive = the rest.
How the values were obtained:
[1] = NCI Yeast Anticancer Drug Screen. Data for the rad50 strain (AID 155);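 note: 0% = growth of vehicle-only cultures of the same strain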; details: S. cerevisiae rad50 strain growth inhibition; at 50.0 µM; stronger effect = higher value
In short: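 DNA repair mutant yeast, compound exposure, growth read-out; inhibition is taken relative to vehicle.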

[2] = NCI Yeast Anticancer Drug Screen. Data for the mec2-1 strain (AID 157); details: S. cerevisiae mec2-1 strain, at 50.0 µM, stronger effect = higher value
In short: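 Strain: mec2-1 (DNA repair/cell cycle alteration). Compound exposure, then growth measured; inhibition expressed relative to vehicle.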

[3] = NCI Yeast Anticancer Drug Screen. Data for the sgs1 mgt1 strain (AID 161);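 note: 0% = growth of cultures given vehicle only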; details: S. cerevisiae sgs1 mgt1 strain, at 50.0 µM, stronger effect = higher value
In short: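 Test agents were incubated with a DNA-repair-mutant yeast strain. Growth was then read and compared against vehicle-treated controls.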

[4] = NCI Yeast Anticancer Drug Screen. Data for the cln2 rad14 strain (AID 165);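 note: 0% = growth equal to vehicle treated cultures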; details: S. cerevisiae cln2 rad14 strain, at 50.0 µM, stronger effect = higher value
In short: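 Compounds are applied to the cln2 rad14 yeast strain, and growth is then compared with that of vehicle-treated cultures to give inhibition.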

[5] = NCI Yeast Anticancer Drug Screen. Data for the bub3 strain (AID 167); details: S. cerevisiae bub3 mutant strain, at 50.0 µM, stronger effect = higher value
In short: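 In this screen, a yeast mutant lacking normal mitotic checkpoint function is challenged with compound. Relative growth versus vehicle gives the inhibition value.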

[6] = NCI Yeast Anticancer Drug Screen. Data for the mlh1 rad18 strain (AID 175); details: S. cerevisiae mlh1 rad18 strain growth inhibition; at 50.0 µM; stronger effect = higher value
In short: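 Read-out is yeast growth inhibition, calculated against vehicle-only controls. The compound was applied to a strain engineered with DNA damage repair alterations.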

Measured: growth inhibition

NC(=O)c1cc2ccccc2[n+](Cc2ccc(F)cc2)c1
inactive: [1] -0.2% | [2] 0.4% | [3] 6.45% | [4] -49.1% | [5] 4.9% | [6] -6.95%

COC/C=C(\C)CC/C=C(\C)CCC=C(C)C
inactive: [1] -8.2% | [2] 0.95% | [3] -1.2% | [4] 22.6% | [5] -27.3% | [6] 2.95%

CCOC(=O)C(C(=O)OCC)C(C(=O)OCC)(C(=O)OCC)C(C(=O)OCC)C(=O)OCC
inactive: [1] -15.2% | [2] -9.15% | [3] 1.85% | [4] -3.55% | [5] -3.65% | [6] -19.9%

Cc1ccc(NC(=S)NC2CCCCC2)cc1Cl
inactive: [1] -2.4% | [2] 43% | [3] 29.4% | [4] -24.9% | [5] 42.3% | [6] 26.6%

CC(C)(CN)C(=O)O
inactive: [1] -3.2% | [2] -6.95% | [3] -11.6% | [4] -17.1% | [5] -0.3% | [6] 9.75%

NCCN1CCCCCc2ccccc21
inactive: [1] -63.2% | [2] -53% | [3] -49.8% | [4] -17.4% | [5] -41.1% | [6] -39.3%

O=[N+]([O-])c1ccc(Oc2ccc(S(=O)(=O)O)cc2)cc1
inactive: [1] 13.8% | [2] 6.5% | [3] -4.35% | [4] 7.4% | [5] 6.6% | [6] 2.5%

C1CSC(SCCCSC2SCCCS2)SC1
inactive: [1] -4.1% | [2] 5.3% | [3] -9.9% | [4] -7.1% | [5] -12.2% | [6] -14.1%

COC1OC(COC(=O)c2ccc([N+](=O)[O-])cc2)C(SC#N)C1O (stereo unspecified)
inactive: [1] 27.4% | [2] 2.05% | [3] 26.2% | [4] -18.3% | [5] -10.6% | [6] 33.2%

COC(=O)c1ccc(C(=O)OC)c2nc3ccccc3nc12
inactive: [1] 13.1% | [2] 9.35% | [3] 8.45% | [4] 8.9% | [5] 15.1% | [6] 7.6%

CC(C)CC(C)C
inactive: [1] 17.9% | [2] -2.6% | [3] 20.7% | [4] 5.75% | [5] 13.4% | [6] 25.1%

Cc1cc(N(CCC#N)CCC#N)ccc1/C(N=Nc1ccc(Cl)cc1)=N\NC(=O)c1cc(Cl)ccc1O
inactive: [1] -16.6% | [2] -16.1% | [3] -31.1% | [4] -20.2% | [5] -29.6% | [6] -59.5%

CCC(O)CNCc1c2ccccc2cc2ccccc12 (stereo unspecified)
inactive: [1] 20.1% | [2] 14.7% | [3] 22.1% | [4] 12.6% | [5] 1.95% | [6] 10.8%

N=C(N)n1ncc(Cl)c(Cl)c1=O
inactive: [1] 30.8% | [2] 36.2% | [3] 33.9% | [4] 30.4% | [5] 38.9% | [6] 41.5%

OC1(c2ccccc2)CC2C=CC1C2 (stereo unspecified)
inactive: [1] -5.9% | [2] 8.2% | [3] 8.05% | [4] 17.2% | [5] 15.3% | [6] 5.15%

O=[N+]([O-])/C=C/c1cn(CCCCCn2cc(/C=C/[N+](=O)[O-])c3ccccc32)c2ccccc12
inactive: [1] -5.65% | [2] -8.65% | [3] -2.45% | [4] -7.65% | [5] 8.35% | [6] -9.8%

COc1cccc(NCC(=O)Nn2c(-c3ccccc3)nc3ccccc3c2=O)c1
inactive: [1] -37.5% | [2] -40.8% | [3] -27.2% | [4] -3.05% | [5] 5% | [6] -23%

Cc1[nH]n(-c2ncc(C#N)c(=O)[nH]2)c(=O)c1CCO
inactive: [1] -8.75% | [2] -34.1% | [3] -16% | [4] -31.9% | [5] -11.8% | [6] -71.3%

O=C(O)C1CCCCN1/N=C/c1ccccc1 (stereo unspecified)
inactive: [1] 15.8% | [2] 6.8% | [3] -1.65% | [4] -13.6% | [5] -30.8% | [6] 21.9%

Cc1[nH]c2ccccc2c1C(Cc1ccccc1NC(=O)CCC(=O)O)c1c[nH]c2ccccc12 (stereo unspecified)
inactive: [1] 9% | [2] -5.05% | [3] -4.5% | [4] -1.5% | [5] -0.9% | [6] 1.05%

COc1cc2c[n+](C)c3ccccc3c2cc1OC
inactive: [1] 4.75% | [2] 12% | [3] -16.6% | [4] -7.3% | [5] -21.1% | [6] -6.35%

CCN(CC)C1Oc2cc3c(cc2C(c2cccc(OC)c2O)C1C)OCO3 (stereo unspecified)
inactive: [1] 21.1% | [2] -0.15% | [3] 22.8% | [4] 21.7% | [5] 15.2% | [6] -1.4%

CCCCCCCCNC(C(=O)c1ccc(Cl)cc1)c1ccc(Cl)cc1 (stereo unspecified)
inactive: [1] 8.05% | [2] 17.4% | [3] 21.6% | [4] -18.3% | [5] -8% | [6] 25.8%

C=C(C)[C@@H]1CC[C@@H](C)C[C@H]1O
inactive: [1] 9% | [2] -11.8% | [3] -1.55% | [4] 13.8% | [5] 9.95% | [6] -1.65%

O=C(O)c1c(O)cc(=O)oc1-c1ccccc1Cl
inactive: [1] -17.4% | [2] -23.2% | [3] -17.4% | [4] -13.6% | [5] -18.9% | [6] -16.9%

O=c1c(SCc2ccc(Cl)cc2)c(SCc2ccc(Cl)cc2)cnn1-c1ccccc1
inactive: [1] -5.7% | [2] -17.2% | [3] 19.2% | [4] 6.65% | [5] -6.6% | [6] 13.1%

CC1=NN(C(=O)c2ccc(Cl)cc2)C(=O)/C1=C/c1ccccc1O
inactive: [1] 4.25% | [2] -14.4% | [3] -28.9% | [4] -7.55% | [5] 12.3% | [6] -18.8%

NC(=O)c1ccccc1N1CCCCC1
inactive: [1] 16.7% | [2] -0.2% | [3] 36% | [4] 21.5% | [5] 32.5% | [6] 22.4%

Cc1ccc(CS(=O)(=O)c2ccc(C)cc2)cc1
inactive: [1] -3.3% | [2] -0.45% | [3] -4.2% | [4] -36.8% | [5] -22.9% | [6] -2.35%

C=C(CC(=O)OCC)C(=O)OCC
inactive: [1] 15.4% | [2] 4.6% | [3] 18.4% | [4] 1.95% | [5] 1.25% | [6] 13.8%

CC(C)c1ccc(C(=O)OCCBr)cc1
inactive: [1] 18.7% | [2] -11.4% | [3] 16.2% | [4] -3.1% | [5] 1.7% | [6] 1.25%

O=C(NCCNCCO)N/N=C/c1ccccc1
inactive: [1] -0.2% | [2] -34.4% | [3] -15.9% | [4] -7.75% | [5] -39% | [6] -0.65%

CN(C)c1ccc(C2N(C)CCN2C)cc1
inactive: [1] -10.4% | [2] 6.85% | [3] 9.85% | [4] -1.8% | [5] -7.5% | [6] -12.8%

COc1ccc(-c2nc(-c3cc4c(ccc5ccccc54)oc3=O)cs2)cc1
inactive: [1] 24.4% | [2] 18.5% | [3] 1.45% | [4] 15% | [5] 0.9% | [6] -41.5%

O/N=C(/CN1CCOCC1)c1ccccc1
inactive: [1] -7.25% | [2] 7.9% | [3] -0.25% | [4] -20.9% | [5] 8.4% | [6] 0%

CC(C)COC(=O)c1ccc(NC(=O)CN2CC(C)OC(C)C2)cc1 (stereo unspecified)
inactive: [1] 43.8% | [2] -10.4% | [3] 61.9% | [4] 56.5% | [5] 7.95% | [6] 47%

COC(=O)C(Cc1nc2ccccc2[nH]c1=O)C(=O)C(=O)Nc1ccc(OC)cc1[N+](=O)[O-] (stereo unspecified)
inactive: [1] -14.4% | [2] -9.5% | [3] 14.3% | [4] -77.2% | [5] -1.4% | [6] 5.5%

CCCCC1(CC)COC2(CCCCC2)OC1
inactive: [1] 17.1% | [2] 37% | [3] 13.3% | [4] -22.2% | [5] 6.85% | [6] 6.95%

O=C(O)C(Br)C(Br)C(=O)Nc1cccc(C(F)(F)F)c1 (stereo unspecified)
inactive: [1] 17.4% | [2] -5.55% | [3] 14.9% | [4] 0.6% | [5] -2.15% | [6] 24.4%

CCCC#CCN(C(C)C)C(C)C
inactive: [1] -12.4% | [2] 1.65% | [3] -6.35% | [4] 29.2% | [5] -5.25% | [6] -7.85%

COc1cc(C=C2N=C(c3ccccc3)N(n3c(-c4ccccc4)nc4ccccc4c3=O)C2=O)cc(OC)c1OC
inactive: [1] -7.4% | [2] -6.6% | [3] 9.45% | [4] 7.85% | [5] 0.65% | [6] 21.6%

From PubChem BioAssay (NCI)
